Results as given in PubChem BioAssay.
Activity calls are given as the source filed them.

Biological target: Homeobox protein Hox-A13 (Mus musculus) (UniProt Q62424)
Experiment: inhibitors of HoxA13-DNA binding, primary screen, biochemical, fluorescence polarization, labeled oligonucleotide (AID 1185)
Conditions: 15 min, higher = more signal, called active from +8 up or from −8 down

Homeobox protein Hox-A13 (Mus musculus), sequence (Q62424 whole entry, looked up): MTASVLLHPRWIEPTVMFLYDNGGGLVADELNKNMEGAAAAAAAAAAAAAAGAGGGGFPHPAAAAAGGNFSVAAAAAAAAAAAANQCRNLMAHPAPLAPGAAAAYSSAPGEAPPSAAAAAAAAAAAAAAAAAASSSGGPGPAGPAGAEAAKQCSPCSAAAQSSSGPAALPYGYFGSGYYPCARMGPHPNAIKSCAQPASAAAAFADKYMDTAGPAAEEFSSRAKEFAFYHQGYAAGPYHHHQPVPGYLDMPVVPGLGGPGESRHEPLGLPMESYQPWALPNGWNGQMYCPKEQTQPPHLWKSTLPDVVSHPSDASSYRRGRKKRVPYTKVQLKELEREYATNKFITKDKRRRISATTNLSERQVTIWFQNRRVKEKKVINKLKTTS

z-score, inactive:
COc1cccc([C@@H]2Oc3ccc(Br)cc3C(=O)[C@H]2O)c1 -1.54
CO[C@@H]1COC(=O)CC=C[C@@H](C)[C@@H]2C=C[C@@H](O)[C@@H](COC(=O)CC=C[C@H]1C)O2 -0.816
O=C1C2=CC[C@H]3C(=O)N(Cc4ccc5c(c4)OCO5)C(=O)[C@H]3[C@H]2[C@H](O)[C@@H]2O[C@H]12 -0.229
CCOC(=O)[C@H](Cc1ccccc1)NC(=O)CCC1CC(OC(=O)NCc2ccc3c(c2)OCO3)CC2(CCCC(COC(=O)NCc3cccc(C(F)(F)F)c3)O2)O1 (stereo partly specified) -0.531
CO[C@@H]1COC(=O)CCC[C@@H](C)[C@H](OC)COC(=O)CCC[C@H]1C -1.03
C[C@@H]1C=CCC(=O)OC[C@H](C)C(=O)OC[C@H]2O[C@H]1C=C[C@H]2O -1.13
CC(C)CON=C1[C@H]2CCn3c(=O)n(-c4ccccc4)c(=O)n3[C@H]2[C@H](O)[C@@H]2O[C@H]12 -0.738
O=C1[C@H]2[C@H]3[C@H](O)[C@H](O)CC(=NO[C@@H]4O[C@H](CO)[C@@H](O)[C@H](O)[C@H]4O)[C@H]3CC[C@H]2C(=O)N1Cc1ccccc1 -1.28
CCN1C(=O)[C@H]2[C@H]3[C@H](O)[C@H](O)CC(=NOCC=C(C)CCC=C(C)C)[C@H]3CC[C@H]2C1=O 0.0102
CC(CCC(=O)OC[C@H]1O[C@H](C#Cc2ccccc2)C=C[C@@H]1Oc1ccc(C)cc1)=NOC[C@@H](O)COCc1ccco1 -3.65
CCN1C(=O)[C@H]2[C@H]3[C@H](O)[C@H](O)CC(=NO[C@@H]4O[C@H](CO)[C@@H](O)[C@H](O)[C@H]4O)[C@@H]3CC[C@H]2C1=O -0.0696
CC(CCC(=O)OC[C@H]1O[C@H](C#Cc2ccccc2)C=C[C@@H]1Oc1ccc(C)cc1)=NOC[C@@H](O)[C@H]1O[C@@H]2OC(C)(C)O[C@@H]2[C@H]1O -2.3
CC(C)(C)N1C(=O)[C@H]2[C@H]3[C@H](O)[C@H](O)CC(=NOCc4ccccc4)[C@@H]3CC[C@H]2C1=O 1.12
COC(=O)CC=C[C@@H](C)[C@@H](C=NO[C@@H](C)c1cc(-c2c(C)cc(C)cc2C)no1)OC -3.69
CCOC(=O)[C@H](CC(C)C)NC(=O)CCC1CC(OC(=O)NCc2cccc3ccccc23)CC2(CCCC(COC(=O)NCCN3CCOCC3)O2)O1 (stereo partly specified) -4.01
CCN1C(=O)[C@H]2[C@H]3[C@H](O)C=CC(=O)[C@@H]3CC[C@H]2C1=O 0.116
O=C(NN=C1C[C@@H](O)[C@@H](O)[C@@H]2[C@@H]3C(=O)N(c4ccc(F)cc4F)C(=O)[C@@H]3CC[C@@H]12)OCc1ccccc1 -1.72
C[C@@H]1CC[C@H]2C(=O)O[C@H](COc3ccc(C(C)(C)C)cc3)CN2[C@H]1c1ccc(Br)cc1 1.23
CCOC(=O)[C@H](Cc1ccccc1)NC(=O)CCC1CC(OC(=O)NCc2ccc3c(c2)OCO3)CC2(CCCC(COC(=O)NCC(c3ccccc3)c3ccccc3)O2)O1 (stereo partly specified) -3.45
C#CCCCON=C1C[C@@H](O)[C@@H](O)[C@@H]2[C@@H]3C(=O)N(c4cccc(Oc5ccccc5)c4)C(=O)[C@@H]3CC[C@@H]12 -5.65
COC(=O)[C@H](C)NC(=O)CCC1CC(OC(=O)NCc2cccc3ccccc23)CC2(CCCC(COC(=O)NCC3CCCCC3)O2)O1 (stereo partly specified) -2.34
CC(CCN1CCc2nc(-c3ccccc3)c(-c3ccccc3)cc2C1)=NOC(C)CN1CCCCc2nc(C)c(C)cc21 (stereo unspecified) -4.25
COC(=O)[C@H](C)NC(=O)[C@@H](C)CO -1.61
COC(=O)[C@@H]1CC[C@H](C)[C@@H](c2ccc(C)cc2)N1C(=O)c1ccc(C=NOC(C)CN2CCCCc3nc(C)c(C)cc32)cc1 (stereo partly specified) -3.03
O=C1[C@H]2[C@H]3[C@H](O)[C@H](O)CC(=NOCc4ccccc4)[C@H]3CC[C@H]2C(=O)N1c1cccc(Oc2ccccc2)c1 -1.3
CCOC(=O)NN=C1C[C@@H](O)[C@@H](O)[C@@H]2[C@@H]3C(=O)N(C4CCCCC4)C(=O)[C@@H]3CC[C@@H]12 -0.86
CCOC(=O)CCN1C(=O)[C@H]2[C@H]3[C@H](O)[C@H](O)CC(=O)[C@H]3CC[C@H]2C1=O 0.804
O=C1[C@H]2[C@H]3[C@H](O)[C@H](O)CC(=NO[C@@H]4O[C@H](CO)[C@@H](O)[C@H](O)[C@H]4O)[C@@H]3CC[C@H]2C(=O)N1Cc1ccccc1 0.638
CC(CCC(=O)OC[C@H]1O[C@H](C#Cc2ccccc2)C=C[C@@H]1Oc1ccc(C)cc1)=NO[C@@H](C)c1cn([C@H](CO)Cc2ccccc2)nn1 -2.38
CCOC(=O)CCN1C(=O)[C@H]2[C@H]3[C@H](O)[C@H](O)CC(=NOC[C@@H](O)COCc4ccco4)[C@H]3CC[C@H]2C1=O -3.71
C=CC[C@@H]1C=C[C@H](ON=Cc2ccc(C(=O)N3[C@H](c4ccc(C)cc4)[C@@H](C)CC[C@H]3C(=O)OC)cc2)[C@@H](CO)O1 -6.28
Cc1cc2c(nc1C)CCCN2CC(O)CN1CCN(C)CC1 (stereo unspecified) -3.1
CCN1C(=O)[C@H]2[C@H]3[C@H](O)[C@H](O)CC(=NOC[C@@H](C)[C@H](OCc4ccccc4)C(C)C)[C@@H]3CC[C@H]2C1=O -6.43
CO[C@H]1COC(=O)[C@H](C)NC(=O)[C@@H](C)COC(=O)CC=C[C@@H]1C -0.467
O=C1[C@H]2[C@H]3[C@H](O)[C@H](O)CC(=NOCc4ccccc4)[C@@H]3CC[C@H]2C(=O)N1Cc1ccccc1 -0.38

z-score, active:
COc1ccc(-c2ccc3c(n2)CCCN3CC(O)CN2CCCc3nc(C)c(C)cc32)cc1 (stereo unspecified) -9.12
